Measured values: PubChem BioAssay (NCI)
Values joined by “and” are separate entries in the source; they are usually repeats but may differ in a detail not shown here. Equal values may be shown once. About 83,000 compounds went through this panel and 20% of them were active in at least one assay; those are over-represented in the sample as a whole.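 Single-concentration screen, 48 h exposure, 96-well plates. Endpoint: percent growth. Below 10 = active.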 Values without a mark were called inactive. Active and inactive are the calls of the source.

The molecules below were run on MDA-MB-468 breast (assay: NCI-60 one-dose screen, 48 h (100 = growth as untreated, 0 = no growth, -100 = all killed)). Conditions: 10 µM unless noted.

Point of comparison: `CC(=O)Oc1ccc(C23c4ccccc4C2(OC(C)=O)c2cc(OC(C)=O)ccc23)cc1` (stereo not given), growth 14.8%. Against it:
- O=C(Cc1ccccc1)Cc1ccccc1 — higher, 99.5%
- CCC12CCC[N+]3([O-])CCC4(C(=Nc5ccccc54)C(O)(C(=O)OC)C1)C23 (stereo not given) — higher, 112%
- N#C/C(=C\c1c(-c2ccccc2)[nH]c2ccccc12)C(=O)c1ccccc1 — higher, 86.9%
- NC(=O)c1ccccc1OCC(O)CO (stereo not given) — higher, 95.6%
- CCc1c(C(=O)N[C@@H]2c3cc(Cl)ccc3CC[C@@H]2O)[nH]c(C)c1C(C)=O — higher, 94.1%
- N#Cc1ncc(Br)c(NC2CCCCCC2)n1 — higher, 91.9%
- CN(C)CCC(O)(Cc1ccccc1)c1ccccc1 (stereo not given) — higher, 110%
- CC/C(=C(/c1ccc(Cl)cc1)c1ccc(OCCN2CCCCCC2)cc1)c1ccccc1 — higher, 78.3%
- CC(C)=CCCC(C)c1ccc(C)c2c1OCN(CCCCCO)C2 (stereo not given) — higher, 90%
- C#CC#CC#CC#CC#CC#CC#CC#CC[C@H]1OC[C@H](COC(=O)O[C@@H](C(=O)O[C@H]2C[C@@]3(O)[C@@H](OC(=O)c4ccccc4)[C@@H]4[C@]5(OC(C)=O)CO[C@@H]5C[C@H](O)[C@@]4(C)C(=O)[C@H](OC(C)=O)C(=C2C)C3(C)C)[C@@H](NC(=O)c2ccccc2)c2ccccc2)O1 — higher, 19.3%
- COc1cc(C)cc2oc3oc(=N)c(C(=O)c4ccccc4)cc3c(=O)c12 — higher, 108%
- COc1cc(C2=NN(C(C)=O)C(c3cc(OC)c(OC)c(OC)c3)C2)ccc1O (stereo not given) — higher, 15.9%
- Clc1cc(Br)ccc1-c1ccc(CNCC2CCNCC2)o1 — higher, 21.2%
- CCOc1cc2c(cc1OCC)C(c1cc(C)c(O)c(C)c1)NCC2 (stereo not given) — higher, 102%
- C/C(=N\NC(=O)c1ccccc1N)c1ccccc1O — higher, 15.5%
- CN1CCN(Cc2ccc(NC(=O)c3cncc(C#Cc4cnc5ccc(N)nn45)c3)cc2C(F)(F)F)CC1 — higher, 25.5%
- C=CCn1cc(-c2nc3ccccc3s2)c2cc(-c3ccc4c5c(cccc35)C(=O)N(CCN3CCNCC3)C4=O)ccc21 — higher, 88.4%
- CCC(=O)C1C(=O)c2ccccc2C1=O — higher, 115%
- CSc1nnc(-c2cnn3c2NC(c2ccccc2)C3)n1-c1ccc(C(F)(F)F)cc1 (stereo not given) — higher, 71.1%
- O=C(Nc1ccc(F)cc1)c1cc([N+](=O)[O-])ccc1O — higher, 56.3%
- COC(=O)[C@H]1Cc2c([nH]c3ccccc23)[C@@H](c2cccs2)N1 — higher, 101%
- COc1ccc([C@H]2c3cc(OC)c(OC)cc3C=C(C=O)C2CO)cc1OC (stereo not given in full) — higher, 41%
- Cc1ccc[n+](CC(=O)c2cccc3ccccc23)c1 — higher, 80.2%
- CNS(=O)(=O)c1n[nH]nc1-c1cc(C(C)(C)C)c(O)c(C(C)(C)C)c1 — higher, 92.2%
- O=C1/C(=C\c2cn(Cc3ccccc3)c3ccc(Br)cc23)c2ccccc2N1c1c(Cl)cccc1Cl — higher, 84.1%
- CCN(CC)CCNc1ncnc2c1cnn2-c1ccc(Cl)cc1 — higher, 57.6%
- COc1ccc(S(=O)(=O)NCCCNc2nccc(-n3cnc4ccccc43)n2)cc1 — higher, 77.2%
- COc1cc(NC(=O)c2cccc(-c3cc(=O)c4c(O)c(OC)c(OC)cc4o3)c2)cc(OC)c1OC — higher, 59.9%

In the case of `CC1C=CC(OC(=O)C(C)(O)CCC(O)(C(=O)OC2CC(O)C(C(C)C)CC2(C)O)C(C)C)(C(C)C)CC1` (stereo not given), the growth is reported as -69.9% [4.63 µM] (active).
With `CC(C)c1cc(C(C)C)c(S(=O)(=O)Oc2ccc(NC(=O)c3ccc(Cl)cc3)cc2)c(C(C)C)c1` the growth was 8.01% (active).
In the case of `COc1ccc2c(c1)[nH]c(=O)c1c3cc(C)c(C)cc3cn21`, the growth is reported as 7.03% (active).
For `COc1ccc(-c2n[nH]nc2-c2cc(OC)c3c(c2OC)OCO3)cc1`, the growth was -24.1% (active).
For `C[C@H](NC(=O)c1c(N)nn2cccnc12)c1cc2cccc(C#Cc3cnn(C)c3)c2c(=O)n1-c1ccccc1`, the growth was -21.2% (active).
In the case of `CCC(C)C1NC(=O)C(CC(C)C)NC(=O)C(C)NC(=O)C(C(C)C)NC(=O)C(CCCCN)NC(=O)C(CC(C)C)NC(=O)C(C(C)C)NC(=O)[C@H](C)NC(=O)C(C(C)CC)NC(=O)C(CCCN=C(N)N)NC(=O)C(CCCCN)NC(=O)C(CCCN=C(N)N)NC(=O)C(CCCCN)NC(=O)C([C@H](C)CC)NC(=O)C(CCCCN)NC1=O` (stereo not given in full), the growth is reported as -4.06% (active).
With `CC(C)N=c1cc2n(-c3ccc(Cl)cc3)c3ccccc3nc-2cc1Nc1ccc(Cl)cc1` the growth was -45.1% (active) and -53.3% (active) and -42.4% (active).
With `COc1ccccc1C(=O)/C=C/c1cc2cccc(OC)c2[nH]c1=O` the growth was -43.9% (active).
For `Cc1cc(Nc2ncc(Cl)c(Nc3ccccc3S(=O)(=O)C(C)C)n2)c(OC(C)C)cc1C1CCNCC1`, the growth was -78.1% (active).
With `Nc1cc(C(F)(F)F)c(-c2cc(N3CCOCC3)nc(N3CCOCC3)n2)cn1` the growth was -51.6% (active).
With `CN(C)c1ccc(N=Nc2ccc(Br)cn2)c(O)c1` the growth was -6.7% (active).
